Data: PubChem BioAssay AID588689 (Southern Research Specialized Biocontainment Screening …, 2011)
Out of some 340,000 compounds screened, about 1,000 (0.29%) were called active. Cut-off read from the data, not from the text of the source: inconclusive = inhibition above about 29% without an active follow-up result; inactive = below that. These entries were drawn from the full list. Entries with a potency or affinity are not part of this list.

Target: Genome polyprotein (Dengue virus type 2 (strain 16681-PDK53)) (UniProt P29991)
Assay: flavivirus cap methylation enzyme inhibition – biochemical, confirmation dose response, primary screen (AID 588689)
Conditions: Dengue-2 NS5 methyltransferase capping enzyme assay, at 25 µM, stronger effect = higher value
[1] = measured here: pilot screen replicate inhibition

Row | SMILES | inhibition | inhibition [1]
1 | Cc1ccc(NC2CCCN(C(=O)c3cn4cc(Cl)ccc4n3)C2)cc1C (stereo not drawn) | 3.88% (inactive) | –
2 | COc1ccccc1N1CCN(CC(=O)Nc2ccc(CN3CCCCC3)cc2)CC1 | -7.05% (inactive) | –
3 | CC1=C(C#N)C(c2ccc(O)cc2)C2=C(CCCC2=O)N1 (stereo not drawn) | 0% (inactive) | –
4 | COc1ccc2cc(C3(C)NC(=O)N(CC(=O)NCCC4=CCCCC4)C3=O)ccc2c1 (stereo not drawn) | -6.89% (inactive) | -2.13%
5 | Cc1cc(C)cc(NC(=S)NC2CC3CCCC(C2)N3C2CC2)c1 (stereo not drawn) | -10.8% (inactive) | –
6 | Cc1cc(C(F)(F)F)nn1CC(=O)N1CCOCC1 | -2.05% (inactive) | –
7 | O=C(CN1C(=O)/C(=C2\SC(=S)N(C3CCS(=O)(=O)C3)C2=O)c2ccccc21)Nc1ccccc1 (stereo not drawn) | -1.82% (inactive) | –
8 | O=C(CN1C(=O)CNC1=O)Nc1cccc(C(F)(F)F)c1 | -1.61% (inactive) | –
9 | Cc1cccc(NC(=O)CN2C(=O)/C(=C3\SC(=S)N(CC4CCCO4)C3=O)c3ccccc32)c1 (stereo not drawn) | -5.35% (inactive) | –
10 | CCN1C(=O)C(=O)N(CC(=O)Nc2cccc(C(F)(F)F)c2)C1=O | 6.2% (inactive) | –
11 | CC(=O)N1C(=S)NC(=O)/C1=C1/C(=O)N(CC(=O)Nc2cccc(C)c2)c2ccccc21 | -2.91% (inactive) | –
12 | COc1ccc(NC(=O)CN2C(=O)/C(=C3\SC(=S)N(CCC(=O)O)C3=O)c3ccccc32)cc1 | 2.68% (inactive) | –
13 | CCO[C@H]1OC(C(=O)O)=C[C@@H](c2cn(C(C)=O)c3ccccc23)[C@@H]1CCCO | -0.8% (inactive) | –
14 | Cc1ccccc1C(=O)NCCNC(=O)c1ccccn1 | 4.99% (inactive) | –
15 | O=C(CSc1ccc(F)cc1)Nc1ccc(N2CCOCC2)c(Cl)c1 | -4.54% (inactive) | –
16 | CC(=O)N1CCN(CC(=O)Nc2ccccc2C(=O)NCc2ccc(C)cc2)CC1 | -0.89% (inactive) | –
17 | Cc1ccc(OCC(=O)OCC(=O)Nc2ccc3c(c2)OCO3)cc1C | -3.82% (inactive) | –
18 | Cc1cc(C(=O)OCC(=O)NCc2ccc(Cl)cc2Cl)c(C)o1 | -0.73% (inactive) | –
19 | Clc1ccc(CN2CCSCC2)c(Cl)c1 | -3.29% (inactive) | 2.1%
20 | C=C(C)c1cccc(C(C)(C)NC(=O)N2CCCC(C)C2)c1 (stereo not drawn) | -4.84% (inactive) | –
21 | Cc1cc(=O)[nH]c(N/N=C/c2cc(C)n(CC(F)(F)F)c2C)n1 | 1.74% (inactive) | –
22 | CC1CCN(C(=S)c2cn(Cc3ccc(F)cc3)c3ccccc23)CC1 | -6.61% (inactive) | –
23 | COCCN(C(=O)c1csnn1)C(C(=O)NC(C)(C)C)c1cccc(OC)c1 (stereo not drawn) | 0% (inactive) | –

Row | SMILES | inhibition | inhibition [1]
24 | O=[N+]([O-])c1cc(F)c(N2CCCCC2)cc1N1CCOCC1 | -8.91% (inactive) | –
25 | N#Cc1cc(N2CCCCC2)c([N+](=O)[O-])cc1C#N | -5.36% (inactive) | –
26 | O=C(NCc1ccccc1Cl)C(=O)NCC1OCCN1S(=O)(=O)c1ccc(F)cc1 (stereo not drawn) | -4.82% (inactive) | –
27 | CCc1ccc2c(c1)C(=O)C(=O)N2CCS(=O)(=O)c1ccccc1 | -11.6% (inactive) | –
28 | O=C(O)C(Cc1ccccc1)N1C(=O)/C(=C/c2cccnc2)SC1=S (stereo not drawn) | 8.37% (inactive) | –
29 | O=C(O)C(Cc1ccccc1)N1C(=O)/C(=C/c2ccccc2)SC1=S (stereo not drawn) | 15.5% (inactive) | –
30 | COc1ccc(/C=C2\SC(=S)N(C(Cc3ccccc3)C(=O)O)C2=O)cc1 (stereo not drawn) | 20.7% (inactive) | –
31 | COc1cccc(/C=C2/SC(=S)N(CCCC(=O)Nc3ccc(O)cc3)C2=O)c1 | -5.15% (inactive) | –
32 | COc1cc2c(=O)[nH]c3cc([N+](=O)[O-])ccc3c2cc1[N+](=O)[O-] | 8.05% (inactive) | –
33 | CCC(=O)Nc1nnc(Cc2ccccc2)s1 | 1.61% (inactive) | –
34 | CCN(CC)CCN1C(=O)C(=O)/C(=C(/O)c2ccc(S(=O)(=O)N3CCOCC3)cc2)C1c1ccc(Cl)cc1 (stereo not drawn) | -6.64% (inactive) | –
35 | COc1ccccc1NS(=O)(=O)c1cccs1 | 0% (inactive) | –
36 | O=S(=O)(Nc1cccc2ccccc12)c1cccs1 | -1.29% (inactive) | –
37 | O=C(CN1C(=O)/C(=C\c2cccc(Br)c2)Oc2ccccc21)NCCCN1CCOCC1 | 0.88% (inactive) | –
38 | O=C(CN1C(=O)/C(=C/c2cccc(Br)c2)SC1=S)N1CCCC1 | -5.1% (inactive) | –
39 | CCN1C(=O)C(=Cc2cccc(OC)c2Oc2ccc([N+](=O)[O-])cc2[N+](=O)[O-])SC1=S | -1.31% (inactive) | –
40 | Cc1cc(NC(=O)CN2C(=O)/C(=C/c3ccccc3F)SC2=S)no1 | 2.68% (inactive) | –
41 | O=C(CCCN1C(=O)/C(=C/c2ccccc2Cl)SC1=S)NNC(=O)c1ccccc1 | 8.33% (inactive) | –
42 | O/N=C/c1cc(Br)ccc1OCc1ccccc1F | 8.73% (inactive) | –
43 | O=C1/C(=C\c2cccc([N+](=O)[O-])c2O)SC(=S)N1Cc1ccccc1 | 32.5% (inactive) | –
44 | CN1CCN(c2ccc(NS(=O)(=O)c3ccc(Cl)cc3)cn2)CC1 | -7.03% (inactive) | –
45 | Cc1nnc(NC(=O)CC23CC4CC(CC(C4)C2)C3)s1 | -6.26% (inactive) | –
46 | O=C(Nc1ccc2c(c1)OCO2)C1CCN(S(=O)(=O)c2cccc3cccnc23)CC1 | 2.93% (inactive) | –

Row | SMILES | inhibition | inhibition [1]
47 | CCCOc1ccc(/C=C/C(=O)OCC(=O)N(C)c2c(N)n(Cc3ccccc3)c(=O)[nH]c2=O)cc1OCC | 3.69% (inactive) | –
48 | CC(C)N(O)C(=O)NC(C)(C)C | 0% (inactive) | –
49 | COc1ccc(NC2=CC(=O)N(C)C2=O)cc1 | -10.2% (inactive) | –
50 | COc1ccc(C(=O)Nc2cccc(-c3ccc4nncn4n3)c2)cc1OC | 2.3% (inactive) | –
51 | Cc1c(N=C/C=C2\N(C)c3ccccc3C2(C)C)c(=O)n(-c2ccccc2)n1C | -3.46% (inactive) | –
52 | CCc1cc(=O)oc2c3c(cc(OCC(=O)NCCCn4ccnc4)c12)OC(C)(C)CC3 | -1.45% (inactive) | –
53 | OCC[C@H]1C[C@H](O)[C@@H](O)[C@]2(OCCc3ccccc32)O1 | -1.2% (inactive) | –
54 | COc1cc(CNc2ccc(S(N)(=O)=O)cc2)ccc1OCc1ccccc1F | -6.36% (inactive) | –
55 | CCOc1c(Br)cc(CNc2ccc(N3CCOCC3)cc2)cc1OC | 70.4% (inactive) | –
56 | COc1cc(CNc2ccc(N3CCCC3)cc2)ccc1OCc1ccccc1 | 12.3% (inactive) | –
57 | COc1cc(CNc2ccc(N3CCCC3)cc2)cc(Cl)c1OC | 13.9% (inactive) | –
58 | CCOc1cc(CNc2ccc(S(N)(=O)=O)cc2)cc(Cl)c1OC | 3.64% (inactive) | –
59 | CCOc1c(Cl)cc(CNc2ccc(S(N)(=O)=O)cc2)cc1OC | -1.46% (inactive) | –
60 | Cc1nn(C)c(Cl)c1CN1CCCC(CCC(=O)NCc2ccccc2F)C1 (stereo not drawn) | 0% (inactive) | –
61 | CCN1C(=O)[C@@H]2[C@@H](c3ccc(-c4ccc(OC)cc4)c(OC)c3)N3CCCC[C@@]3(C(=O)OC)[C@@H]2C1=O | 17.5% (inactive) | –
62 | CCN1CCN(C(=O)CCc2nnc(CCc3c[nH]c4ccccc34)o2)[C@@H](C)C1=O | -13.8% (inactive) | –
63 | CN(C(=O)CSc1nnc(-c2cccnc2)n1-c1ccccc1F)C1CCS(=O)(=O)C1 (stereo not drawn) | 5.09% (inactive) | –
64 | O=C(C1=C(c2ccccc2)C(=O)c2ccccc2C1=O)c1ccccc1 | 3.59% (inactive) | –
65 | CC(=O)C1=C(c2ccc(Br)cc2)C(=O)c2ccccc2C1=O | 35% (inactive) | –
66 | Cc1cc(C)cc(NC2=C(N)C(=O)c3ccccc3C2=O)c1 | 13% (inactive) | –
67 | Nc1ccccc1NC(=O)c1ccccc1 | 3.27% (inactive) | –
68 | COc1cc(NS(=O)(=O)c2ccc(C)cc2)c2c(c1N)C(=O)c1ccccc1C2=O | 9.7% (inactive) | –
69 | Nc1ccc(NC(=O)c2ccccc2)c2c1C(=O)c1ccccc1C2=O | 3.24% (inactive) | –

Row | SMILES | inhibition | inhibition [1]
70 | O=C(NCCc1nc2ccccc2[nH]1)/C(=C/c1ccc2c(c1)OCO2)NC(=O)c1ccc(Cl)cc1Cl | -5.82% (inactive) | –
71 | CCCCNC(=O)COC(=O)c1c2c(nc3ccccc13)CCC2 | 4.4% (inactive) | –
72 | Cn1ccnc1C1CCCCN1C(=O)c1cc(COc2ccc(F)cc2F)on1 (stereo not drawn) | 1.47% (inactive) | –
73 | Cc1cccc(C)c1N1C(=O)C(Cl)=C(N2CCCC2)C1=O | -10.8% (inactive) | –
74 | CN1CCN(C2=C(Cl)C(=O)N(c3ccc(Cl)cc3)C2=O)CC1 | 14.2% (inactive) | –
75 | CC(C)c1ccc(S(=O)(=O)Nc2ccc(N3CCOCC3)cc2)cc1 | -9.76% (inactive) | –
76 | CN(C)C1=C(Cl)C(=O)N(c2ccc(Cl)c(Cl)c2)C1=O | 26.8% (inactive) | –
77 | O=C1C(Cl)=C(N2CCN(Cc3ccccc3)CC2)C(=O)N1c1ccccc1 | 67.7% (inactive) | –
78 | Cc1ccc(N2C(=O)C(Cl)=C(N3CCCCCC3)C2=O)cc1 | -6.21% (inactive) | –
79 | O=C1C(Cl)=C(N2CCOCC2)C(=O)N1CCc1ccccc1 | -0.8% (inactive) | –
80 | O=C(Nc1cccc(-n2cccn2)c1)C1CCCN(Cc2cc3ccccc3[nH]2)C1 (stereo not drawn) | -16.8% (inactive) | –
81 | COc1ccc(N2CCN(C3CCCN(C(=O)CN4CCCC4=O)C3)CC2)cc1 (stereo not drawn) | -4.52% (inactive) | –
82 | COCCCN1Cc2cccc(C(=O)O)c2C1=O | -4.84% (inactive) | –
83 | O=C(CCCc1nc(-c2ccc(Cl)cc2)no1)NCC1CCCO1 (stereo not drawn) | 1.63% (inactive) | –
84 | CC1(C)CC(=O)C(C2=NC3(CCCCC3)Cc3ccccc32)=C(O)C1 | 2.33% (inactive) | –
85 | C=C(C1=CCN(S(=O)C(C)(C)C)[C@@H]1CCO)c1ccccc1 (stereo partly drawn) | 0.33% (inactive) | -2.42%
86 | COc1ccc(/C=C(\C#N)C(=O)Nc2cc(S(=O)(=O)N3CCOCC3)ccc2N2CCCC2)cc1 | -4.53% (inactive) | –
87 | COc1ccc(-c2nc(-c3ccccn3)no2)cc1 | -2.71% (inactive) | –
88 | COC(=O)c1ccccc1N(C)S(C)(=O)=O | -6.11% (inactive) | –
89 | COc1ccccc1N1CCN(CCNC(=O)Nc2cccc(C)c2C)CC1 | -5.61% (inactive) | –
90 | Cc1ccccc1NC(=O)c1cccc(N2C(=O)C3CCCCC3C2=O)c1 (stereo not drawn) | -9.97% (inactive) | –
